Each structure is given as a SMILES string. The source made the active and inactive calls. The rule behind the calls is not given here.

A short description of this test: Brca1-Bard1 BiLC signal decrease – luminescence, single concentration, counter-screen for Mdm2/MdmX interaction inhibitor project, confirmation (AID 504668). Conditions: Brca1/Bard1 bimolecular luciferase complementation counterscreen, at 8 µM, stronger effect = higher value. In general terms: A counterscreen serves to expose hits that act by an unwanted route or on another target.
In general, inhibition refers to how much of the control response was suppressed. As to `CCN(CC)c1ccc(/C=N/NC(=O)c2c(Cl)cnn2C)c(O)c1`, the inhibition is 26.9% (active).

Take `CN(C(=O)c1ccc(S(=O)(=O)c2cccc(Cl)c2)c([N+](=O)[O-])c1)C1CCCCC1`: the inhibition is 28.9% (active).

Take `CC(C)(C)C(=O)NC(=S)NNC(=O)c1ccc(-c2ccccc2)cc1`: the inhibition was 28.9% (active).

For the compound `COc1ccccc1[C@@]1(C)ON(c2ccccc2C(F)(F)F)C1=O`, the inhibition is 31.6% (active).

As for `CCOc1cc(NC(=O)c2ccco2)c(OCC)cc1NC(=O)COc1ccccc1C`, the inhibition is 33.4% (active).

In the case of `C=CCC(Nc1ccccc1)C12C=CC(O1)C(C(=O)OC)=C2C(=O)OC` (stereo not given), the inhibition was 31.4% (active).

In the case of `COc1ccc([C@@H]2[C@@H]3C(=O)N(C(C)(C)C)C(=O)[C@@H]3[C@]3(Cc4ccccc4)C(=O)N(c4ccc(C(F)(F)F)cc4)C(=O)N23)cc1`, the inhibition is 27.8% (active).

For `COc1ccc(Nc2ccnc3ccccc23)cc1`, the inhibition is 33.7% (active).

Regarding `COc1cc(NS(=O)(=O)c2ccc(N/C=C(\C#N)c3nc4cc(Cl)ccc4o3)cc2)nc(OC)n1`, the inhibition was 35.2% (active).

`Cn1nnnc1Sc1ncnc2scc(-c3cccc(S(C)(=O)=O)c3)c12`: the inhibition was 27.4% (active).

In the case of `CCCCCCCCCC(=O)N[C@@H]1c2cc(OC)c(OC)cc2C[C@H]1OCc1ccccc1`, the inhibition was 35.8% (active).

On to `COc1ccc(C2=Nn3c(nnc3-c3ccccc3F)SC2)cc1OC1CCCC1`, for which the inhibition was 28.6% (active).

For the compound `Cc1ccc(/C=C/C(O)=C2/C(=O)N(C)C3(C)CC2c2ccccc2O3)cc1` (stereo not given), the inhibition was 30.1% (active).

On to `COc1ccc([C@@H]2[C@@H]3C(=O)N(C(C)(C)C)C(=O)[C@@H]3[C@]3(Cc4ccccc4)C(=O)N(c4ccc(Br)cc4)C(=O)N23)cc1`, for which the inhibition was 35.6% (active).

For `Cc1ccn2c(Nc3ccccc3C)c(-c3ccccn3)nc2c1`, the inhibition was 31.7% (active).

`Oc1ccc(N=Nc2ccccc2C(F)(F)F)c2cccnc12`: the inhibition was 23.3% (active).

`O=C(Nc1nc(-c2ccccn2)cs1)c1ccc(Cl)s1`: the inhibition is 24.4% (active).

For the compound `CCOC(=O)c1sc(NC(=O)Nc2cccc(Cl)c2)cc1C`, the inhibition is 34.4% (active).

Take `CC(C)(C)c1cc(C(=O)N/N=C/c2ccccc2O)n(-c2ccccc2)n1`: the inhibition was 28.9% (active).

As to `CCCC(=O)NC(c1cccs1)c1cc(Cl)c2cccnc2c1O` (stereo not given), the inhibition is 24.8% (active).

Turning to `Cc1ccc(-n2nc(C)c3c(C)c(CCC(=O)Nc4ccc(CN5CCCC5)cc4)c(C)nc32)cc1`, the inhibition is 25.5% (active).

Turning to `COc1ccc(C(C)=O)cc1CSc1nnc(-c2ccc(Cl)cc2)n1-c1ccccc1`, the inhibition was 25.6% (active).

In the case of `Cc1ccc(OC(F)F)c(NC(=O)Nc2cccc(C(F)(F)F)c2)c1`, the inhibition was 23.7% (active).

For the compound `Cc1oc2c(Cl)c(Cl)c(O)c(CN(C)C)c2c1C(=O)c1ccc(Cl)cc1`, the inhibition was 26.8% (active).

Take `C/C(=N/NC(=O)CN(c1ccccc1)S(=O)(=O)c1ccccc1)c1ccccc1O`: the inhibition was 26.8% (active).

As for `Cc1cccc(/C=N/NC(=O)c2c(-c3ccccc3)noc2C)c1O`, the inhibition was 35.6% (active).

Take `O=C1Nc2cccnc2N(C(=O)CCl)c2ccccc21`: the inhibition is 31.2% (active).

`Nc1ccc(C(=O)OCc2nc3cc4ccccc4cc3[nH]2)cc1`: the inhibition was 34.5% (active).

As for `Cc1ccccc1-c1cc(C(=O)Nc2sc(C(=O)OC(C)C)c(C)c2C#N)c2ccccc2n1`, the inhibition was 23.7% (active).

With `O=c1c2ccccc2nc(N/N=C/c2c(O)ccc3ccccc23)n1O`, the inhibition is 35.9% (active).

On to `Cc1ccc(C(C)C)cc1OCC(=O)Nc1nnc(C2CC2)s1`, for which the inhibition is 33.4% (active).

For the compound `O=Cc1[nH]c2ccccc2c1N(C(=O)CCl)c1ccc([N+](=O)[O-])cc1`, the inhibition was 25.5% (active).

Turning to `Clc1ccc(Cn2ncc3c(NCc4ccco4)ncnc32)c(Cl)c1`, the inhibition was 31.2% (active).

For the compound `Cc1cccc([C@@H]2[C@@H]3C(=O)N(Cc4ccccc4)C(=O)[C@@H]3[C@]3(C)C(=O)N(c4ccc(C(F)(F)F)cc4)C(=O)N23)c1`, the inhibition is 33.2% (active).

As to `COc1ccc(Oc2ccc(/C=C/C(=O)c3cccc(OC)c3)cc2[N+](=O)[O-])cc1`, the inhibition is 26.2% (active).

Regarding `Cc1cc(C)c(S(=O)(=O)N2CCCCC2CCNC(=O)C(=O)NC2CC2)c(C)c1` (stereo not given), the inhibition is 25.4% (active).

As to `Oc1c(CN2CCN(c3ccccn3)CC2)cc(Cl)c2cccnc12`, the inhibition is 28% (active).

As to `CCCN(CCC)c1nc(-c2ccccn2)nc2ccccc12`, the inhibition is 24.6% (active).

On to `N=c1c2c(-c3ccccc3)c(-c3ccccc3)n(Cc3ccco3)c2ncn1Cc1ccco1`, for which the inhibition is 31.4% (active).

As for `COc1ccc2[nH]c(C(=O)N/N=C/c3ccc(O)cc3O)cc2c1`, the inhibition is 31.2% (active).

The record behind these values is PubChem BioAssay.
